# Reference: ChEMBL document CHEMBL4513216, “Probing the Open Global Health Chemical Diversity Library for Multistage-Active Starting Points for Next-Generation Antimalarials” (ACS Infect Dis, 2020)
# Hit rate of the full screen: of about 69,000 compounds, about 8,600 (12%) showed an effect of 50% or more. This excerpt belongs to a sample that is enriched for strong results.
# Tested on: Plasmodium berghei
# Test: Screen against P. berghei liver stage (PbLuc), transformed with Luciferase, at 10uM
# Type: functional, HepG2
# Conditions: tested at 10 uM
row,Compound,INHIBITION [%]
1,CC(C)c1ccc(CC2(C)Cc3cc(CC(=O)O)ccc3O2)cc1 (stereo unspecified),20.85
2,O=C(NCC1CC2(CO1)CN(Cc1cccs1)C2)C1CCC1 (stereo unspecified),27.6
3,Cn1cc(CN2C[C@H]3CCC[C@@]3(COc3cccnc3)C2)cn1,52.1
4,COCCOCCNC(=O)N1CCc2c(F)ccc(F)c2C1,5.38
5,COc1cccc(N2CCN(Cc3ccc4[nH]ccc4c3)CC2=O)c1,10.2
6,Cc1cc(NC(=O)C(C)Nc2cccc(COCc3ccco3)c2)no1 (stereo unspecified),11.1
7,O=C(NC1CC1)N1Cc2[nH]nc(COc3cccnc3)c2C1,-4.02
8,Cc1cc(C(F)(F)F)nc(CNC(=O)CCC2CCCN(C)C2)n1 (stereo unspecified),29.4
9,CN(C)Cc1cc(C2CCN(C(=O)C3CCCNC3)CC2)nn1C (stereo unspecified),27.2
10,CC(=O)N1CCCC2(CN(Cc3ccncc3)CCO2)C1 (stereo unspecified),-7.59
11,Cc1cnn(C2CN(CC(=O)NCCOc3ccccc3)C2)c1,3.15
12,NC(=O)N1CCCN(CC(=O)NCCc2c(F)cccc2F)CC1,-52.1
13,CCN1CCn2c(C)cnc2C12CCN(C(=O)c1ccco1)CC2,3.81
14,CCC(CNC(=O)Cn1ccnc1)Oc1cccc(F)c1 (stereo unspecified),42.4
15,CC(=O)N1CCCC1c1nc(C)cc(-c2ccc(F)cc2)n1 (stereo unspecified),48.4
16,Fc1ccc(C2(CNC3=NCCCN3)CCC2)cc1,-20.3
17,Cc1noc2nc(C3CCCN(Cc4cccnc4)C3)cc(C(F)F)c12 (stereo unspecified),41.2
18,COc1cc(OC)cc(N2CCC(NC(=O)c3ccc[nH]3)CC2)c1,50.5
19,Cc1n[nH]c(C)c1CCC(=O)NCC1CCCN(C2CCCC2)C1 (stereo unspecified),38.6
20,Cc1cnn(C2CN(Cc3nc(-c4cccnc4)no3)C2)c1,18.2
21,COc1cccc(C(=O)N2CCCC(C(=O)CCc3ccccc3)C2)c1 (stereo unspecified),65
22,N#CC1(NC(=O)c2ccc(F)cc2OC(F)F)CCOCC1,8.12

row,Compound,INHIBITION [%]
1,CCNc1ncc(C(=O)N[C@H](C(N)=O)c2ccccc2)cn1,17.1
2,CC(C)NC(=O)Cn1cc(-c2ccccc2)ncc1=O,12.9
3,Cc1cc2c(N3CCC(N(C)Cc4nccs4)CC3)ncnc2s1,87.5
4,NC(=O)CN1CCCN(C(=O)Cc2ccc(F)c(Br)c2)CC1,14.4
5,CNc1cnc(CC2COCCN(Cc3cccc(C)n3)C2)cn1 (stereo unspecified),3.48
6,COCCNC(=O)CNC(=O)c1nc(Cc2c(Cl)cccc2Cl)no1,9
7,COc1ccc(-c2n[nH]c(C)c2CC(=O)NCC2CCOCC2)cc1,51.9
8,Cc1cc(CN2CCN(C(C)C)C(CCO)C2)[nH]n1 (stereo unspecified),15.5
9,CC(C)c1nnc(NC(=O)CCC(=O)NCC2CCCO2)s1 (stereo unspecified),52.5
10,OCc1ccc(CN(CCCn2ccnc2)Cc2ccncc2)o1,42.1
11,CCN1CCN(C(=O)C(C)n2cc(Br)cn2)CC1 (stereo unspecified),21.7
12,Cc1nc(N2CCC3(CCOC3)C2)c2cc[nH]c2n1 (stereo unspecified),71.1
13,CN(C(=O)CCc1nc(C2CC2)no1)c1cc(C#N)c2ccccc2n1,23.1
14,O=C(C1CCOC1)N1CCc2ncnc(C3CC3)c2CC1 (stereo unspecified),-13.4
15,O=C(CN1CCOC(Cn2cccn2)C1)Nc1nncs1 (stereo unspecified),41.2
16,Cc1ccc(Cn2c(=O)[nH]c3cccnc3c2=O)cc1,-5.64
17,Cc1nc(NCc2nccn2C)cc(C2COCCN2)n1 (stereo unspecified),23.375
18,N#Cc1cnn(-c2ccc(C(=O)N(C3CCCCC3)C3CC3)cc2)c1N,17.5
19,Cc1ccsc1CN(C)Cn1nccc1-c1cccnc1,5.79
20,CS(=O)(=O)N1CCOCC2(CCN(C(=O)c3cnccn3)CC2)C1,-6.23
21,O=C(c1ccccc1OC1CCCC1)N1CCCC(n2cncn2)C1 (stereo unspecified),49.8
22,Cc1noc(C)c1CN1CC[C@H]2C[C@H](c3nccs3)O[C@@H]2C1,40.4

row,Compound,INHIBITION [%]
1,CN(Cc1nnc2n1CCC2)C(=O)CCc1ccc2c(c1)OCO2,-21.8
2,O=C(NC1CCCC1)N1CCC2(CC1)CC(Oc1cccnc1)CO2 (stereo unspecified),9.63
3,Cc1cc(CN2C[C@@H]3CN(C(=O)c4cccn4C)CCO[C@@H]3C2)no1,89.3
4,Cc1c(C(=O)N2CCCC(n3cncn3)C2)cnn1C (stereo unspecified),1.75
5,CO[C@@H]1CCC[C@@H](NC(=O)c2cccc(F)c2)[C@H]1O,28.2
6,CN1CCCC1CNC(=O)CCOc1ccc(Cl)cc1 (stereo unspecified),-11.98
7,O=C(NCc1csc(Br)c1)N1CCOCC1,-6.865
8,CC(=O)N1Cc2ccccc2CC1C(=O)Nc1ccc(C)cn1 (stereo unspecified),32.7
9,Cc1cnn(CC2CCCN2C(=O)c2cccc(-n3ccc(C)n3)c2)c1 (stereo unspecified),-17
10,Cc1csc(C2(NC(=O)NCCN3CCOCC3)CCC2)n1,47.4
11,CN(C)c1cc(CNC(=O)Nc2nccs2)ccn1,-0.219
12,Cc1csc(N2CCCN(C(=O)Cn3cncn3)CC2)n1,-52.5
13,Cc1cc(C)nc(C2CCN(C3CCCCC3)C2)n1 (stereo unspecified),-36.4
14,CN(Cc1n[nH]c2c1CCC2)C(=O)CCc1cc2n(n1)CCNC2,46.3
15,CC(C)NC(=O)NCc1cc(-c2ccco2)n(CC(F)(F)F)n1,20.4
16,Cc1cccc(CN2CCC3(CCN(c4ncccn4)CC3)C2=O)c1,42
17,CC(NC(=O)N1CCC(n2cncn2)CC1)c1ccc(F)cc1 (stereo unspecified),17.4
18,Cc1nc(-c2ccccc2)cc2nn(CC(N)=O)c(=O)n12,28.6
19,COCc1ncc(CN(Cc2ccco2)C(C)C(C)C)cn1 (stereo unspecified),20.9
20,Cc1oncc1C(=O)N1CCC2(CC1)C(c1cnn(C)c1)CC(=O)N2C (stereo unspecified),-15.5
21,CS(=O)(=O)N1C[C@H]2CC[C@@H](C1)N(C/C=C/c1ccc(F)cc1)C2,31.7
22,Cc1cc(C)cc(C(C)NC(=O)c2ccc(CS(C)(=O)=O)o2)c1 (stereo unspecified),54.3

row,Compound,INHIBITION [%]
1,CCS(=O)(=O)N1Cc2nccn2CC(Cn2cccn2)C1 (stereo unspecified),37.5
2,O=C1O[C@@H]2CN(c3ccccn3)C[C@@H]2N1CCCc1ccc(F)cc1,86.7
3,Cc1cc(=O)n2ncnc2n1CC(O)c1ccc(F)cc1F (stereo unspecified),57.6
4,Cc1ccc(CN(CCCn2ccnc2)Cc2cnn(C)c2)s1,24.4
5,Cc1nn(C)c(C)c1CC(=O)N1CCCC(n2cccn2)C1 (stereo unspecified),7.13
6,CNC(=O)c1cnn2c(C3CCCN3C)ccnc12 (stereo unspecified),-6.73
7,COc1c(CNCc2nnc3n2CCCCC3)c(C(C)C)nn1C,27.9
8,CCC(Nc1nc(C2CCCC2)nc2c1cnn2C)c1ccncc1 (stereo unspecified),50.8
9,CN(Cc1ccc(C#N)cc1)Cn1nccc1-c1cccnc1,50.5
10,Cc1cc(C(=O)N(C)Cc2ccccc2OCC(C)C)cc(=O)[nH]1,58.1
11,Cc1cc(N2CCC(N(C)Cc3cccnc3)C2=O)n(C)n1 (stereo unspecified),59.3
12,O=C(NCc1ccccc1F)NCC(O)c1cccc(F)c1 (stereo unspecified),-24.3
13,Cc1ccoc1C(=O)NCc1ccnc(OCC(F)(F)F)c1,-23.593
14,CN(C)S(=O)(=O)N1CCC(c2c(C(N)=O)sc3ccccc23)C1 (stereo unspecified),-11.4
15,CC(NC(=O)NCCCn1cncn1)c1ccncc1 (stereo unspecified),33
16,COc1cc2c(nn1)CCN(Cc1nc(Cc3ccccc3)no1)C2,-112
17,COc1cccc(CC(=O)N2CCc3nc(C(N)=O)sc3CC2)c1,-16.9
18,CCOCCc1nc(Cc2ccccc2)n[nH]1,10.3
19,CNC(=O)Cc1cc2nccc(-c3c(OC)cccc3OC)n2n1,45.6
20,CN(C(=O)Cn1nc(-c2ccc(Br)cc2)ccc1=O)C1CCS(=O)(=O)C1 (stereo unspecified),-29.2
21,CC(C)NC(=O)C1CCc2nnc(CNC(=O)c3cccnc3)n21 (stereo unspecified),-57.8
22,COCCC(=O)N1CCn2c(COCC3CC3)cnc2C1C (stereo unspecified),51.2

row,Compound,INHIBITION [%]
1,COc1ccccc1CNC(C)c1ccc(-n2ccnc2)cc1 (stereo unspecified),70.3
2,CN(C)CC1CN(Cc2ccsc2)Cc2nccn2C1 (stereo unspecified),31.8
3,CN(CC(=O)N(C)C1CCCCC1)Cc1nc2c(cnn2C)c(=O)[nH]1,55.4
4,Cc1ncc2c(n1)CN(Cc1nc(Cc3ccccc3)no1)CC2,41.2
5,COc1cnc(CSc2nnc(C)s2)cc1OCC(=O)NC1CCCC1,43.3
6,CCCc1noc(CCC(=O)N2CCCC2c2cccs2)n1 (stereo unspecified),29.7
7,Cc1ncsc1CN1C[C@H](OCC(C)C)[C@H]2OCCC[C@H]21,-37.9
8,CN(C)C(=O)C1CCCN1c1ccnc2ccsc12 (stereo unspecified),1.75
9,CCc1cc(NC2CCN(CC(N)=O)CC2)nc(N2CCCCC2)n1,51.5
10,O=C(NCCn1ccnc1)NCC(c1ccco1)N1CCCC1 (stereo unspecified),-14
11,CC(C)C(=O)N1CCCC(Cc2ccccn2)C1 (stereo unspecified),25
12,Cc1cnn(C2CCCN(C(=O)Cc3n[nH]c4ccccc34)C2)c1 (stereo unspecified),33.7
13,O=C(NC1CCN(c2ccccc2OC(F)F)C1)c1cccnc1 (stereo unspecified),27.5
14,Cn1cc(CN(Cc2ccccn2)Cc2ccccc2Cl)cn1,-10.4
15,O=C(C1CCOC1)N1CCC2(CC1)CN(c1ncccn1)CCO2 (stereo unspecified),25.2
16,O=C(O)c1cccnc1CN1CCCCC1CCc1cccc(O)c1 (stereo unspecified),41.2
17,Cn1ncc2c1NC(=O)CC2c1ccccc1Cl (stereo unspecified),54.5
18,Cc1cc(C(=O)N2CCC3(C2)CN(c2ccsc2)C(=O)CN3C)[nH]n1 (stereo unspecified),46.2
